The results in this text go back to PubChem BioAssay AID485313 (National Center for Advancing Translational Sciences (NCATS), 2010).

In all, about 320,000 compounds went through this assay and about 7,600 (2.4%) were called active. Inconclusive results (about 3%) are left out. Calls follow the shape of the dose curve; as a rule, active = well fitted activation curve with a large enough effect; inconclusive = small, poorly fitted or top-dose-only effect; inactive = no such curve, though single readings can be large or run the other way. Shown is part of a subset that was picked to be rich in actives. Where a call stands in place of a potency, no number is given.
Potency is read from the fitted curve at half-maximal effect.

The assay can be described thus: qHTS Assay for NPC1 Promoter Activators. Also: nearly all actives have a fitted effect of over 60% in size.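 As to activation: reporter is driven by a mutant NPC1 promoter.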 To be noted: Huh7 NPC1 promoter luciferase reporter, 24 h; series mostly up to 9.22 µM. The procedure, abridged:
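Readout is luciferase luminescence, reflecting NPC1 promoter activation in stably transfected Huh7 cells after 24 h compound exposure at 37 °C in reduced-serum medium with 10% FBS.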
A general note: qHTS replaces the single test concentration by a dilution series.
Regarding `COc1ccccc1N1CCN(C(=O)CSc2ncnc3c2cnn3-c2ccc(C)c(C)c2)CC1`, the Potency result was “inactive”. Consider `O=C(NCC#CCSc1nnc(-c2cccc3ccccc23)o1)c1cccs1`, for which the Potency entry is “inactive”. The same measure, in the same setting: with `COc1ccc(CCNC(=O)COc2ccc3c(c2)OCO3)cc1` the entry was “inactive”; with `O=C(COC(=O)CCCN1C(=O)c2cccc3cccc(c23)C1=O)NC1CCS(=O)(=O)C1` (stereo not given), “inactive”; with `CCOCCn1[nH]c2ccccc2c1=O`, “inactive”. With `COc1ccc(-n2ncc3c(N4CCCc5ccccc54)ncnc32)cc1`, the Potency is 0.501 µM (active).

As for `CCOc1nnc(C)c2c(C)n(-c3cccc(Cl)c3)nc12`, the Potency entry was “inactive”. In the case of `NC(=O)COC(=O)c1sc2cc(F)ccc2c1Cl`, the Potency entry is “inactive”. Consider `CCOc1ncccc1C(=O)OCC(=O)c1c[nH]c2ccccc12`, for which the Potency entry is “inactive”. The same measure, in the same setting: with `COc1ccc(NC(=O)CSc2nnc(C3CC3)n2C)cc1S(=O)(=O)N1CCCCC1` the entry was “inactive”. For `COc1ccc(N(CCC(=O)NCCc2ccccc2)S(=O)(=O)c2ccc(C)cc2C)cc1`, the Potency entry is “inactive”. As for `COc1ccccc1CC(=O)Nc1ccc([N+](=O)[O-])cc1OC`, the Potency result was “inactive”. For the compound `O=c1ccc(S(=O)(=O)N2CCCC2)cn1Cc1nc(-c2ccccc2)no1`, the Potency entry was “inactive”. On the same count and under the same terms, the value for `COc1ccc(S(=O)(=O)N2CCOCC2)cc1NC(=O)CC1CC2CCC1C2` (stereo not given) was “inactive”; that for `COc1cc(/C=N/NC(=O)c2ccc(N3CCCC3=O)cc2)ccc1O` was 2.51 µM (active). In the case of `COc1ccc(NC(=S)N2N=CCC2c2ccccc2)cc1` (stereo not given), the Potency is 1.41 µM (active). Still for that read-out and setting: with `CC(C)CN(C(=O)CSc1ncnc2sccc12)C1CCS(=O)(=O)C1` (stereo not given) the entry was “inactive”; with `COC(=O)c1cc(Oc2ccc(S(=O)(=O)N3CCOCC3)cc2[N+](=O)[O-])cc(C(=O)OC)c1`, “inactive”. Consider `NC(=O)Cc1ccc2c(c1)[nH]c1ccccc12`, for which the Potency result was “inactive”. Take `COc1ccc(C(=O)Nc2ccc(N3CCC(C)CC3)cc2)cc1Br`: the Potency result is “inactive”. `O=C(NCC1CCCO1)c1cc2c(s1)CCCC2` (stereo not given): the activation is 12.7% [at 1.84 µM] (inactive). Take `CC(C)Oc1ccc(C(=O)NCC(=O)Nc2ccc3c(c2)CCC3)cc1`: the Potency entry is “inactive”. On to `Cc1ccc(OCC(=O)N2CCN(S(=O)(=O)c3ccc(Cl)s3)CC2)cc1C`, for which the Potency entry is “inactive”. On to `COc1ccc(-c2noc(-c3ccc(C)cc3)n2)cc1`, for which the Potency was 2 µM (active). Take `Cc1cnc(NC(=O)C2CCCC2)s1`: the Potency result is “inactive”.

Take `O=C(CSCc1ccc(Cl)cc1)N1CCN(Cc2ccc3c(c2)OCO3)CC1`: the Potency result is “inactive”.

Consider `CC(=O)Nc1cccc(Nc2nc(-c3cccs3)nc3ccccc23)c1`, for which the Potency result is “inactive”. Still for that read-out and setting: with `O=C(Nc1cccc2ccccc12)c1onc2c1CCCC2` the entry was “inactive”; with `CCOc1ccc(C(O)Cc2nc3ccccc3n2C)cc1` (stereo not given), “inactive”; with `CC(C)CCN1CCC(C)(NC(=O)c2ccccc2)C1=O` (stereo not given), “inactive”. `COc1cccc(-c2nnc(SCCOc3ccc4c(C)cc(=O)oc4c3)o2)c1`: the Potency result is “inactive”. Turning to `O=C(/C=C/c1ccc(Cl)cc1)Nc1ccc(S(=O)(=O)Nc2ncccn2)cc1`, the Potency entry is “inactive”. For the compound `CCCCOC(=O)Nc1nnc(CC(=O)NCc2ccccc2)s1`, the Potency entry is “inactive”. On to `Cc1cccc(-n2cnc(C(=O)Nc3cccnc3)c2)n1`, for which the Potency was 2.82 µM (active). In the case of `CCCCn1c(N)c(N(CC(C)C)C(=O)c2cnc(C)cn2)c(=O)[nH]c1=O`, the Potency result was “inactive”.

As to `COc1ccc2c(C)cc(SCC(=O)NCC3CCCO3)nc2c1` (stereo not given), the Potency entry was “inactive”. The same measure, in the same setting: with `CN(CCOc1ccccc1)C(=O)c1cc(COc2c(F)cccc2F)on1` the entry was “inactive”; with `COc1cccc(C(=O)OCC(=O)c2[nH]c(C)c(C(C)=O)c2C)c1`, “inactive”. Still for that read-out and setting: the value for `CCOC(=O)N1CCN(S(=O)(=O)c2ccc3c(c2)C(C)C(=O)N3)CC1` (stereo not given) was “inactive”; that for `C=CCn1c(C)cc(C(=O)CN2C(=O)c3ccccc3C2=O)c1C` was 0.316 µM (active); that for `CCOc1ccc(NC(=O)CN(C)C(=O)CCSc2ccc(F)cc2)cc1OCC` was “inactive”.

As to `CCOC(=O)N1CCN(C(=O)COc2ccc3oc4c(c3c2)CCCC4)CC1`, the Potency entry is “inactive”. For `COc1ccc(-c2csc(Nc3ccccn3)n2)cc1`, the Potency is 0.631 µM (active). Turning to `CCC1(C)CC(=O)NC1=O` (stereo not given), the Potency result is “inactive”.

Consider `O=C(CN1C(=O)NC2(CCCCC2)C1=O)N1CCN(C(=O)c2cccs2)CC1`, for which the Potency result was “inactive”. Same read-out and setting: with `CCCCN(CC(=O)Nc1cccc(S(=O)(=O)N2CCCC2)c1)Cc1nc2ccccc2c(=O)[nH]1` the entry was “inactive”. For the compound `Cc1nc2cc(NC(=O)Nc3cccc(F)c3)ccc2n1C`, the Potency is 0.1 µM (active).

Take `COc1ccccc1-c1cc(C(=O)NCCCn2ccnc2)no1`: the Potency entry was “inactive”. `Cc1nc2sc(C(=O)c3ccccc3)c(N)c2c2c1CCCC2`: the Potency result is “inactive”.

Regarding `O=C(c1cc(-c2ccc(Cl)cc2)on1)N1CCN(c2ccccc2)CC1`, the Potency result was “inactive”. `COc1ccc2c3c(c(=O)oc2c1)C1O[C@](CCCCN2C(=O)c4ccccc4C2=O)(Cc2c1ccc1ccccc21)O3`: the activation is -3.07% [at 1.84 µM] (inactive). On to `CCCOc1ccc(C(=O)NCCc2ccccc2)cc1`, for which the Potency was 0.447 µM (active). For `COc1ccc(OC)c(S(=O)(=O)Nc2c(C)nn(C)c2C)c1`, the Potency result was “inactive”.

In the case of `O=C(OCC(=O)N1CCc2ccccc21)c1ccc([N+](=O)[O-])cc1`, the Potency result is “inactive”. As for `Cc1[nH][nH]c(=O)c1N=Nc1ccccc1`, the Potency result was “inactive”.
